PubChem BioAssay (NCATS)
Results filed as inconclusive are left out. Calls of active or inactive are those of the source. Unless noted, the call rests on the fitted dose curve; in most records, active means well fitted curve in the direction sought with a large enough effect; inconclusive means small, poorly fitted or top-dose-only effect, or another doubt; inactive means no such curve, though single readings can be large; an effect the other way counts as inactive or inconclusive.

Columns and labels:
[1] = target: Peptidyl-prolyl cis-trans isomerase NIMA-interacting 1 (Homo sapiens) (UniProt Q13526); test: qHTS Validation Assay to Find Inhibitors of Pin1 (AID 504536; active means well fitted inhibition curve with a large enough effect in the polarisation, with a control signal flat, not every such curve was filed as active; the % refers to the polarisation); conditions: Pin1 fluorescence polarization peptide binding assay; series mostly up to 57.5 µM
Sequence of Peptidyl-prolyl cis-trans isomerase NIMA-interacting 1 (Homo sapiens) (Q13526 whole entry, looked up): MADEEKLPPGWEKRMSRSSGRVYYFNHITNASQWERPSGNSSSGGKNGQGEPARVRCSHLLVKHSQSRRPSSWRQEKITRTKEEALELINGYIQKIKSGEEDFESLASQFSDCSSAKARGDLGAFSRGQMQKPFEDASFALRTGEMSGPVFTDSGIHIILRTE
Outline: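 Fluorescence polarization competition: compounds (titration) displace HiFluor-488-labeled Pin1-1b peptide from Pin1 (0.3 uM final) in pH 7.5 HEPES buffer with DTT, 10 min at room temperature; %Activity normalized to no-enzyme wells, curves fitted.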

[2] = target: Phosphoglycerate kinase, glycosomal (Trypanosoma brucei brucei) (UniProt P07378); test: qHTS Validation Assay to Find Inhibitors of Phosphoglycerate Kinase (AID 504547); conditions: enzymatic PGK inhibition, coupled luminescence read-out; series mostly up to 57.5 µM
Sequence of Phosphoglycerate kinase, glycosomal (Trypanosoma brucei brucei) (P07378 whole entry, looked up): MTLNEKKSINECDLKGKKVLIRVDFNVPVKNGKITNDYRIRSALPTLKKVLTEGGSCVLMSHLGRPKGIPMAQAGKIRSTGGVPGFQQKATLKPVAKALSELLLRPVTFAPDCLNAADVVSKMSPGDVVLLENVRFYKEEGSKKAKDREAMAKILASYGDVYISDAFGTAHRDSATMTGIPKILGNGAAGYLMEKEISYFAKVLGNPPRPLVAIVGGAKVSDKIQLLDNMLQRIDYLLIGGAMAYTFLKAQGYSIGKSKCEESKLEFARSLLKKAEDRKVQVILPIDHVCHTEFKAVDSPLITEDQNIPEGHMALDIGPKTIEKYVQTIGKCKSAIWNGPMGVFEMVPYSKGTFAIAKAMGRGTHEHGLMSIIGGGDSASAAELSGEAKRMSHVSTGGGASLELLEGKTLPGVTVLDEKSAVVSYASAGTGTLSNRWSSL
Outline: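 Substrate/PGK mix plus compound; reaction started with GAPDH (100nM final) to form 1,3-BPG; 60 min RT; Kinase-Glo Plus 10 min; luminescence. TEA 100mM pH 7.6, MgCl2 5mM, Tween-20 0.01%.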

[3] = target: phosphoglycerate mutase (Leishmania major) (UniProt Q4Q090); test: qHTS Validation Assay to Find Inhibitors of Phosphoglycerate Mutase (AID 504548); conditions: biochemical enzyme activity; Potency: inhibition qHTS; series mostly up to 57.5 µM;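 further: end-point luminescence from Kinase-GloPlus after the PGAM reaction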
Sequence of phosphoglycerate mutase (Leishmania major) (Q4Q090 1-553): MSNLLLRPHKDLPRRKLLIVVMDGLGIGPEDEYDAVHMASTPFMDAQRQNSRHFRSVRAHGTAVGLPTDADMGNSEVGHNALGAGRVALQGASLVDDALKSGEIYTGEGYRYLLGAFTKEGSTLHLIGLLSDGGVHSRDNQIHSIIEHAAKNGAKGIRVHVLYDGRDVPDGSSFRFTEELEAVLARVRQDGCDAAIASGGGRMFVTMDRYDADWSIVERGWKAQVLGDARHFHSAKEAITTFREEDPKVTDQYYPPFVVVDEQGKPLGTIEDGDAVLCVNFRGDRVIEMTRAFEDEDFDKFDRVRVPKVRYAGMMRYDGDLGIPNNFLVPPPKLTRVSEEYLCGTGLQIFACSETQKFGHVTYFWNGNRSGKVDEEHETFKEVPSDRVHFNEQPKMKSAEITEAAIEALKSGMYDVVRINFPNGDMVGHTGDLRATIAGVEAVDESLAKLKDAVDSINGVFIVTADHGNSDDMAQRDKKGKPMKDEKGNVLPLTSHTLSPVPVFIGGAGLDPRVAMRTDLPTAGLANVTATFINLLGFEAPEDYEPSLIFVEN
Outline: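 L. major PGAM (1.25nM final) was added to substrate buffer and pinned compound, incubated 45 minutes at room temperature, then Kinase-GloPlus added; luminescence read after 10 minutes. Buffer: 100 mM TEA pH 7.6, 5 mM MgCl2, 0.01% Tween-20.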

[4] = Inducers of the Endoplasmic Reticulum Stress Response (ERSR) in human glioma: Validation (AID 504836); conditions: human glioma cells, ER stress response reporter; series mostly up to 38.3 µM
Outline: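 Stably transfected U87-MG human glioma cells carrying a GRP78-based luminescent sensor were seeded at 1000 cells/well, pin-dosed with compounds and incubated 16 h. Luciferase reagent was then added, and end-point luminescence was read after 10 min at room temperature.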

[5] = target: Ubiquitin carboxyl-terminal hydrolase 1 (Homo sapiens) (UniProt O94782); test: Inhibitors of USP1/UAF1: Pilot qHTS (AID 504865); conditions: purified USP1/UAF1, Ub-rhodamine cleavage fluorescence; series mostly up to 114 µM;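 further: rhodamine fluorescence freed from ubiquitin-rhodamine substrate followed over time; top concentration of the series differs between compounds; nearly all actives have a fitted effect of over 35% in size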
Sequence of Ubiquitin carboxyl-terminal hydrolase 1 (Homo sapiens) (O94782 whole entry, looked up): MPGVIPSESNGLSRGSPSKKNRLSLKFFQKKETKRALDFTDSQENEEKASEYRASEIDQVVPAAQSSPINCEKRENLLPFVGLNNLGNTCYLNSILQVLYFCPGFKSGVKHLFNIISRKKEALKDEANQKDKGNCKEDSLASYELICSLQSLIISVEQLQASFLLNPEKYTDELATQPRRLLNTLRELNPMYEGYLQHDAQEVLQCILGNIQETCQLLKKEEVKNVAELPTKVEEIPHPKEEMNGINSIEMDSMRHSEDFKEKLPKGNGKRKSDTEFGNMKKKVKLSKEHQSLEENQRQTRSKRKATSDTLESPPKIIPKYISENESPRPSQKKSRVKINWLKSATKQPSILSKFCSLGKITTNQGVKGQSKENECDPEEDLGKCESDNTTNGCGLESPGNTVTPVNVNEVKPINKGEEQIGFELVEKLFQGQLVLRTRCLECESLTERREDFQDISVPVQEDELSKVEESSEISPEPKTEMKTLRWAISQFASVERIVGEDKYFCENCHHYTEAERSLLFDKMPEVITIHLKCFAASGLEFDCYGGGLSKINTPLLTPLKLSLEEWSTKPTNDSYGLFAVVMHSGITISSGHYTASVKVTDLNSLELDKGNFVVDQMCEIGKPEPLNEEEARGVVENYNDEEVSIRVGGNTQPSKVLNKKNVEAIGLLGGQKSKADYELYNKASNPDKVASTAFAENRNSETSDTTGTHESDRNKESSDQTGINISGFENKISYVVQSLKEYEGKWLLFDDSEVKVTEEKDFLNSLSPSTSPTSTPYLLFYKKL
Outline: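 USP1/UAF1 complex at 1 nM preincubated 15 min at room temperature with compound, then Ub-Rho substrate added at 150 nM final. Fluorescence (480/540 nm) read kinetically in 50 mM HEPES pH 7.8, 0.5 mM EDTA, 1 mM TCEP, 0.1 mg/ml BSA, 0.01% Tween-20.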

[6] = qHTS for Inhibitors of ATXN expression: Validation of Cytotoxic Assay (AID 588349); conditions: cytotoxicity counter-screen for ATXN expression inhibitors, cell viability; series mostly up to 57.1 µM
Outline: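 HEK293 cells treated with titrated compound for 72 hr at 37 degrees C; viability read as intracellular ATP by CellTiter Glo luminescence.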

[7] = qHTS for Inhibitors of ATXN expression: Validation (AID 588378); conditions: cell-based ATXN2 expression reporter assay, luminescence; series mostly up to 57.1 µM; further: nearly all actives have a fitted effect of over 75% in size
Outline: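 HEK293 cells carrying ATXN2-firefly luciferase reporter, treated with compound 24 h at 37 °C. Viability read first by CellTiter-Fluor (405/525 nm), then reporter expression by Bright-Glo luminescence; controls were a known ATXN2 expression inhibitor and a luciferase inhibitor.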

Measured: Potency

C=CCN1CC[C@]23c4c5ccc(O)c4O[C@H]2/C(=N/NC(=O)c2ccccc2)CC[C@@]3(O)[C@H]1C5
inactive: all assays above

CCCC[N+]1(C)C2CC(OC(=O)[C@H](CO)c3ccccc3)CC1C1OC12 (some centres not stated)
inactive: all assays above

NC(=O)CI
inactive: all assays above

CCCN(CCC)[C@H]1CCc2c(F)ccc(O)c2C1
inactive: all assays above

NC(CCCCCP(=O)(O)O)C(=O)O (configuration not stated)
inactive: all assays above

CC(C)(C)c1o[nH]c(=O)c1CC(N)C(=O)O (configuration not stated)
inactive: all assays above

Oc1ccc2c3c1O[C@H]1c4oc5ccccc5c4C[C@@]4(O)C(C2)N(CC2CC2)CCC314 (some centres not stated)
inactive: [1] | [2] | [3] | [4]

O=[N+]([O-])c1ccc2nc(N3CCNCC3)ccc2c1
not listed: [6] | [7]
inactive: all other assays above

CCN(CCCl)Cc1ccccc1Br
inactive: all assays above

c1ccc2cc(CC3=NCCN3)ccc2c1
inactive: all assays above

NCCCP(=O)(O)O
inactive: all assays above
